In paper PMC5540273 (PLoS ONE, 2017):
Read-outs that look alike come from different tables or passages of the source.

Experiments:
PLK2 = settings: concentration: 1 μM, replicates: in singlicate; n = 1
PLK3 = settings: concentration: 1 μM, replicates: in singlicate; n = 1
PLK4 = settings: concentration: 1 μM, replicates: in singlicate; n = 1
PRKCD = settings: n = 1
PRKCE = settings: concentration: 1 μM, replicates: in singlicate; n = 1
PRKCH = settings: concentration: 1 μM, replicates: in singlicate; n = 1
PRKCI = settings: n = 1
PRKCQ = settings: concentration: 1 μM, replicates: in singlicate; n = 1
PRKD1 = settings: concentration: 1 μM, replicates: in singlicate; n = 1
PRKD2 = settings: concentration: 1 μM, replicates: in singlicate; n = 1
PRKD3 = settings: concentration: 1 μM, replicates: in singlicate; n = 1
PRKG1 = settings: n = 1
PRKG2 = settings: concentration: 1 μM, replicates: in singlicate; n = 1
PRKR = system: T1, PRKR; settings: concentration: 1 μM, replicates: in singlicate; n = 1
T1 construct: gene EIF2AK2

PRKX = settings: n = 1
PRP4 = settings: concentration: 1 μM, replicates: in singlicate; n = 1
PYK2 = system: T2, PYK2; settings: concentration: 1 μM, replicates: in singlicate; n = 1
T2 construct: gene PTK2B

QSK = settings: concentration: 1 μM, replicates: in singlicate; n = 1
RAF1 = settings: concentration: 1 μM, replicates: in singlicate; n = 1
RET = settings: concentration: 1 μM, replicates: in singlicate; n = 1
[1] = concentration: 1 μM, replicates: in singlicate
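Note: KINOMEscan kinase panel screen.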

## c1ccc(-c2n[nH]cc2Nc2ccnc3ccccc23)nc1 [GW694077]
PLK2
  %Inh: 0%
PLK3
  %Inh: 0%
PLK4
  %Inh: 48%
PRKCD; [1]
  %Inh: 0%
PRKCE
  %Inh: 22%
PRKCH
  %Inh: 0%
PRKCI; [1]
  %Inh: 48%
PRKCQ
  %Inh: 0%
PRKD1
  %Inh: 91.8%
PRKD2
  %Inh: 96.2%
PRKD3
  %Inh: 100%
PRKG1; [1]
  %Inh: 5%
PRKG2
  %Inh: 0%
PRKR
  %Inh: 16%
PRKX; [1]
  %Inh: 0%
PRP4
  %Inh: 89%
PYK2
  %Inh: 0%
QSK
  %Inh: 0%
RAF1
  %Inh: 7%
RET
  %Inh: 0%

## CN(C)S(=O)(=O)c1cc(-c2ccc3nccc(-c4cccc(S(N)(=O)=O)c4)c3c2)cnc1N [GSK1669921]
PLK2
  %Inh: 2%
PLK3
  %Inh: 0%
PLK4
  %Inh: 0%
PRKCD; [1]
  %Inh: 0%
PRKCE
  %Inh: 15%
PRKCH
  %Inh: 29%
PRKCI; [1]
  %Inh: 7%
PRKCQ
  %Inh: 10%
PRKD1
  %Inh: 0%
PRKD2
  %Inh: 0%
PRKD3
  %Inh: 100%
PRKG1; [1]
  %Inh: 34%
PRKG2
  %Inh: 76%
PRKR
  %Inh: 0%
PRKX; [1]
  %Inh: 27%
PRP4
  %Inh: 0%
PYK2
  %Inh: 6%
QSK
  %Inh: 7%
RAF1
  %Inh: 9%
RET
  %Inh: 58%

## COc1cc(Nc2nccc(N3CCC(NC(=O)Nc4cccc(C(C)=O)c4)C3)n2)cc(OC)c1OC (stereo not shown) [GSK1379753]
PLK2
  %Inh: 0%
PLK3
  %Inh: 0%
PLK4
  %Inh: 54%
PRKCD; [1]
  %Inh: 5%
PRKCE
  %Inh: 0%
PRKCH
  %Inh: 0%
PRKCI; [1]
  %Inh: 25%
PRKCQ
  %Inh: 0%
PRKD1
  %Inh: 0%
PRKD2
  %Inh: 0%
PRKD3
  %Inh: 0%
PRKG1; [1]
  %Inh: 0%
PRKG2
  %Inh: 0%
PRKR
  %Inh: 0%
PRKX; [1]
  %Inh: 37%
PRP4
  %Inh: 14%
PYK2
  %Inh: 0%
QSK
  %Inh: 0%
RAF1
  %Inh: 14%
RET
  %Inh: 0%

## CCCCc1nn2ncccc2c1-c1ccnc(Nc2ccc(N3CCN(C)CC3)cc2)n1 [GW684941]
PLK2
  %Inh: 0%
PLK3
  %Inh: 0%
PLK4
  %Inh: 74%
PRKCD; [1]
  %Inh: 0%
PRKCE
  %Inh: 14%
PRKCH
  %Inh: 0%
PRKCI; [1]
  %Inh: 17%
PRKCQ
  %Inh: 0%
PRKD1
  %Inh: 63%
PRKD2
  %Inh: 55%
PRKD3
  %Inh: 86%
PRKG1; [1]
  %Inh: 0%
PRKG2
  %Inh: 4%
PRKR
  %Inh: 0%
PRKX; [1]
  %Inh: 31%
PRP4
  %Inh: 36%
PYK2
  %Inh: 40%
QSK
  %Inh: 43%
RAF1
  %Inh: 0%
RET
  %Inh: 99.5%

## Cn1cc(-c2ccc3c(c2)CCN3C(=O)Cc2cccc(F)c2)c2c(N)ncnc21 [GSK2603358]
PLK2
  %Inh: 0%
PLK3
  %Inh: 6%
PLK4
  %Inh: 0%
PRKCD; [1]
  %Inh: 0%
PRKCE
  %Inh: 14%
PRKCH
  %Inh: 24%
PRKCI; [1]
  %Inh: 30%
PRKCQ
  %Inh: 0%
PRKD1
  %Inh: 0%
PRKD2
  %Inh: 0%
PRKD3
  %Inh: 2%
PRKG1; [1]
  %Inh: 0%
PRKG2
  %Inh: 4%
PRKR
  %Inh: 1%
PRKX; [1]
  %Inh: 14%
PRP4
  %Inh: 44%
PYK2
  %Inh: 0%
QSK
  %Inh: 8%
RAF1
  %Inh: 9%
RET
  %Inh: 47%

## CCn1c(-c2nonc2N)nc2c(C#CC(C)(C)O)ncc(OCCCCN)c21.O=C(O)C(F)(F)F.O=C(O)C(F)(F)F [GSK507274]
PLK2
  %Inh: 0%
PLK3
  %Inh: 0%
PLK4
  %Inh: 0%
PRKCD; 1 µM
  %Inh: 91%
PRKCE
  %Inh: 98%
PRKCH
  %Inh: 97.7%
PRKCI; 1 µM
  %Inh: 78%
PRKCQ
  %Inh: 86%
PRKD1
  %Inh: 29%
PRKD2
  %Inh: 23%
PRKD3
  %Inh: 0%
PRKG1; 1 µM
  %Inh: 64%
PRKG2
  %Inh: 96%
PRKR
  %Inh: 0%
PRKX; 1 µM
  %Inh: 94.1%
PRP4
  %Inh: 2%
PYK2
  %Inh: 0%
QSK
  %Inh: 5%
RAF1
  %Inh: 13%
RET
  %Inh: 1%

## Fc1ccc(-c2ncn(C3CCNCC3)c2-c2ccnc(Oc3ccc(-c4ccccc4)cc3)n2)cc1 [SB-245391]
PLK2
  %Inh: 28%
PLK3
  %Inh: 17%
PLK4
  %Inh: 27%
PRKCD; [1]
  %Inh: 32%
PRKCE
  %Inh: 40%
PRKCH
  %Inh: 0%
PRKCI; [1]
  %Inh: 54%
PRKCQ
  %Inh: 0%
PRKD1
  %Inh: 0%
PRKD2
  %Inh: 0%
PRKD3
  %Inh: 0%
PRKG1; [1]
  %Inh: 6%
PRKG2
  %Inh: 26%
PRKR
  %Inh: 25%
PRKX; [1]
  %Inh: 0%
PRP4
  %Inh: 0%
PYK2
  %Inh: 80%
QSK
  %Inh: 7%
RAF1
  %Inh: 0%
RET
  %Inh: 3%

## COc1cc2c(cc1OCCN1CCNCC1)ncc1c3ccc(C#N)cc3[nH]c21
PLK2
  %Inh: 22%
PLK3
  %Inh: 20%
PLK4
  %Inh: 32%
PRKCD; [1]
  %Inh: 0%
PRKCE
  %Inh: 19%
PRKCH
  %Inh: 0%
PRKCI; [1]
  %Inh: 24%
PRKCQ
  %Inh: 0%
PRKD1
  %Inh: 0%
PRKD2
  %Inh: 0%
PRKD3
  %Inh: 0%
PRKG1; [1]
  %Inh: 0%
PRKG2
  %Inh: 7%
PRKR
  %Inh: 9%
PRKX; [1]
  %Inh: 34%
PRP4
  %Inh: 38%
PYK2
  %Inh: 0%
QSK
  %Inh: 52%
RAF1
  %Inh: 29%
RET
  %Inh: 35%
